# Assay results: publication PMC7862700, “An all-to-all approach to the identification of sequence-specific readers for epigenetic DNA modifications on cytosine”
# Molecular target: T1, ERF (Homo sapiens, UniProt P50548 1-548)
# T1 sequence: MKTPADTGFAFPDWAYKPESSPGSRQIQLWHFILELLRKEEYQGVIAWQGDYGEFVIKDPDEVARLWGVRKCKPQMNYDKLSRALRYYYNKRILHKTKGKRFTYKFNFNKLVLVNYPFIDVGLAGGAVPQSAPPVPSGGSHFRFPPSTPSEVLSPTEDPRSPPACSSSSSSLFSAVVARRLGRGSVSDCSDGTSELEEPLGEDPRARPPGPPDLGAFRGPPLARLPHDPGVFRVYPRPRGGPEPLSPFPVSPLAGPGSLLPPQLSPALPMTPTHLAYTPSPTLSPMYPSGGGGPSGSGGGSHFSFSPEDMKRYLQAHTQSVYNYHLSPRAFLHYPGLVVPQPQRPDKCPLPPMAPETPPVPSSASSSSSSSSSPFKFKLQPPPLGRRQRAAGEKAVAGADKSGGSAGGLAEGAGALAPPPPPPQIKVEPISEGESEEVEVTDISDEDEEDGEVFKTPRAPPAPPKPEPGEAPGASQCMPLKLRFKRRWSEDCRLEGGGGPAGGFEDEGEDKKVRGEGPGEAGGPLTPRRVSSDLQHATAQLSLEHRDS
# Assay: DAPPL (digital affinity profiling via proximity ligation, sequencing); 10 mM Tris-HCl pH 7.5, 50 mM NaCl, 1 mM DTT, 4% glycerol, room temperature, 30 min; GST-TFs on glutathione beads, 16-mer random dsDNA library, 0.1% formaldehyde crosslink after washing; high values mean tight binding
# Settings: protein: recombinant; tags: N-terminal GST; dsDNA, one strand shown
# Procedure, shortened: (§1)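 Binding signal is each hexamer's read frequency for a factor divided by its frequency in the tag-only sample. The factors were GST-fused human transcription factors from yeast, captured on glutathione beads, DNA-barcoded and pooled with that sample. Pools were incubated with 200 nmole of a random double-stranded 16-mer DNA library in Tris/NaCl/DTT/glycerol buffer at room temperature for 30 min, then washed, crosslinked with 0.1% formaldehyde, proximity-ligated with BsaI/T4 ligase (1 h, 37 °C), PCR-amplified and sequenced on an Illumina NextSeq500.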
row,Sequence,binding signal
1,TTCCCT,"1.58 fold enrichment (6-mer frequency, TF over GST control)"
2,ACAACC,"1.19 fold enrichment (6-mer frequency, TF over GST control)"
3,CCCTCT,"1.41 fold enrichment (6-mer frequency, TF over GST control)"
4,GTTGCA,"1.13 fold enrichment (6-mer frequency, TF over GST control)"
5,CCGAAA,"1.22 fold enrichment (6-mer frequency, TF over GST control)"
6,ATGGCT,"1.27 fold enrichment (6-mer frequency, TF over GST control)"
7,GTGGCT,"1.18 fold enrichment (6-mer frequency, TF over GST control)"
8,GTTTTA,"1.2 fold enrichment (6-mer frequency, TF over GST control)"
9,TTGGCC,"1.08 fold enrichment (6-mer frequency, TF over GST control)"
10,GTAGCA,"1.22 fold enrichment (6-mer frequency, TF over GST control)"
11,CTGGTC,"1.19 fold enrichment (6-mer frequency, TF over GST control)"
12,TTTGGC,"1.29 fold enrichment (6-mer frequency, TF over GST control)"
13,CCTTGT,"1.29 fold enrichment (6-mer frequency, TF over GST control)"
14,TCTGGT,"1.34 fold enrichment (6-mer frequency, TF over GST control)"
15,CTTGTT,"1.17 fold enrichment (6-mer frequency, TF over GST control)"
16,GCTTAT,"1.31 fold enrichment (6-mer frequency, TF over GST control)"
17,CCGCCC,"1.21 fold enrichment (6-mer frequency, TF over GST control)"
18,CACGCC,"1.21 fold enrichment (6-mer frequency, TF over GST control)"
19,CCACGA,"1.04 fold enrichment (6-mer frequency, TF over GST control)"
20,TGGCAA,"1.21 fold enrichment (6-mer frequency, TF over GST control)"

row,Sequence,binding signal
1,TCCCCA,"1.32 fold enrichment (6-mer frequency, TF over GST control)"
2,TAGAAG,"1.42 fold enrichment (6-mer frequency, TF over GST control)"
3,CAATCA,"1.19 fold enrichment (6-mer frequency, TF over GST control)"
4,AATGAA,"1.29 fold enrichment (6-mer frequency, TF over GST control)"
5,TCACCC,"1.2 fold enrichment (6-mer frequency, TF over GST control)"
6,CGTTAT,"1.17 fold enrichment (6-mer frequency, TF over GST control)"
7,ACACAA,"1.26 fold enrichment (6-mer frequency, TF over GST control)"
8,CTCACC,"1.33 fold enrichment (6-mer frequency, TF over GST control)"
9,GTAATT,"1.12 fold enrichment (6-mer frequency, TF over GST control)"
10,CCAATG,"1.03 fold enrichment (6-mer frequency, TF over GST control)"
11,CCCCGC,"1.11 fold enrichment (6-mer frequency, TF over GST control)"
12,ACGACA,"1.11 fold enrichment (6-mer frequency, TF over GST control)"
13,CGCTGC,"1.28 fold enrichment (6-mer frequency, TF over GST control)"
14,CGTTCC,"1.4 fold enrichment (6-mer frequency, TF over GST control)"
15,ATTCCA,"1.14 fold enrichment (6-mer frequency, TF over GST control)"
16,TTGTAC,"1.31 fold enrichment (6-mer frequency, TF over GST control)"
17,CACATT,"1.33 fold enrichment (6-mer frequency, TF over GST control)"
18,GCTACA,"1.2 fold enrichment (6-mer frequency, TF over GST control)"
19,GGTTCC,"1.35 fold enrichment (6-mer frequency, TF over GST control)"
20,CAGGAT,"1.15 fold enrichment (6-mer frequency, TF over GST control)"

# Molecular target: T2, ETV3L (Homo sapiens, UniProt Q6ZN32 1-361)
# T2 sequence: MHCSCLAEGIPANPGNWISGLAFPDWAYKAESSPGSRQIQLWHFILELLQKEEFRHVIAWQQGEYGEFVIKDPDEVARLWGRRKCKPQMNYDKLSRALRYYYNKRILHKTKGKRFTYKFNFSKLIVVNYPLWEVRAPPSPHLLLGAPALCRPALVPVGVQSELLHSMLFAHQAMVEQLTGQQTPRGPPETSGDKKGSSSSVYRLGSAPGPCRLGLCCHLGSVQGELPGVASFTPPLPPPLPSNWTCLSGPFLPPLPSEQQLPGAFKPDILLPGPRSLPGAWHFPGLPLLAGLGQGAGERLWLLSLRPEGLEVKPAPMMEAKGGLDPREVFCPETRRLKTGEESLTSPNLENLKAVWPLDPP
# Assay: as above
# Settings: protein: recombinant; tags: N-terminal GST; dsDNA, one strand shown
# Procedure, shortened: as §1
row,Sequence,binding signal
1,TTCCCT,"1.69 fold enrichment (6-mer frequency, TF over GST control)"
2,ACAACC,"1.17 fold enrichment (6-mer frequency, TF over GST control)"
3,CCCTCT,"1.3 fold enrichment (6-mer frequency, TF over GST control)"
4,GTTGCA,"1.19 fold enrichment (6-mer frequency, TF over GST control)"
5,CCGAAA,"1.2 fold enrichment (6-mer frequency, TF over GST control)"
6,ATGGCT,"1.37 fold enrichment (6-mer frequency, TF over GST control)"
7,GTGGCT,"1.07 fold enrichment (6-mer frequency, TF over GST control)"
8,GTTTTA,"1.02 fold enrichment (6-mer frequency, TF over GST control)"
9,TTGGCC,"1.09 fold enrichment (6-mer frequency, TF over GST control)"
10,GTAGCA,"1.04 fold enrichment (6-mer frequency, TF over GST control)"
11,CTGGTC,"1.27 fold enrichment (6-mer frequency, TF over GST control)"
12,TTTGGC,"1.23 fold enrichment (6-mer frequency, TF over GST control)"
13,CCTTGT,"1.05 fold enrichment (6-mer frequency, TF over GST control)"
14,TCTGGT,"1.26 fold enrichment (6-mer frequency, TF over GST control)"
15,CTTGTT,"1.17 fold enrichment (6-mer frequency, TF over GST control)"
16,GCTTAT,"1.23 fold enrichment (6-mer frequency, TF over GST control)"
17,CCGCCC,"1.36 fold enrichment (6-mer frequency, TF over GST control)"
18,CACGCC,"1.2 fold enrichment (6-mer frequency, TF over GST control)"
19,CCACGA,"1.09 fold enrichment (6-mer frequency, TF over GST control)"
20,TGGCAA,"1.23 fold enrichment (6-mer frequency, TF over GST control)"

row,Sequence,binding signal
1,TCCCCA,"1.41 fold enrichment (6-mer frequency, TF over GST control)"
2,TAGAAG,"1.17 fold enrichment (6-mer frequency, TF over GST control)"
3,CAATCA,"1.2 fold enrichment (6-mer frequency, TF over GST control)"
4,AATGAA,"1.19 fold enrichment (6-mer frequency, TF over GST control)"
5,TCACCC,"1.16 fold enrichment (6-mer frequency, TF over GST control)"
6,CGTTAT,"1.2 fold enrichment (6-mer frequency, TF over GST control)"
7,ACACAA,"1.2 fold enrichment (6-mer frequency, TF over GST control)"
8,CTCACC,"1.16 fold enrichment (6-mer frequency, TF over GST control)"
9,GTAATT,"1.21 fold enrichment (6-mer frequency, TF over GST control)"
10,CCAATG,"1.11 fold enrichment (6-mer frequency, TF over GST control)"
11,CCCCGC,"1.23 fold enrichment (6-mer frequency, TF over GST control)"
12,ACGACA,"1.12 fold enrichment (6-mer frequency, TF over GST control)"
13,CGCTGC,"1.17 fold enrichment (6-mer frequency, TF over GST control)"
14,CGTTCC,"1.43 fold enrichment (6-mer frequency, TF over GST control)"
15,ATTCCA,"1.31 fold enrichment (6-mer frequency, TF over GST control)"
16,TTGTAC,"1.41 fold enrichment (6-mer frequency, TF over GST control)"
17,CACATT,"1.17 fold enrichment (6-mer frequency, TF over GST control)"
18,GCTACA,"1.29 fold enrichment (6-mer frequency, TF over GST control)"
19,GGTTCC,"1.46 fold enrichment (6-mer frequency, TF over GST control)"
20,CAGGAT,"1.3 fold enrichment (6-mer frequency, TF over GST control)"

# Molecular target: T3, ETS2 (Homo sapiens, UniProt P15036 1-469)
# T3 sequence: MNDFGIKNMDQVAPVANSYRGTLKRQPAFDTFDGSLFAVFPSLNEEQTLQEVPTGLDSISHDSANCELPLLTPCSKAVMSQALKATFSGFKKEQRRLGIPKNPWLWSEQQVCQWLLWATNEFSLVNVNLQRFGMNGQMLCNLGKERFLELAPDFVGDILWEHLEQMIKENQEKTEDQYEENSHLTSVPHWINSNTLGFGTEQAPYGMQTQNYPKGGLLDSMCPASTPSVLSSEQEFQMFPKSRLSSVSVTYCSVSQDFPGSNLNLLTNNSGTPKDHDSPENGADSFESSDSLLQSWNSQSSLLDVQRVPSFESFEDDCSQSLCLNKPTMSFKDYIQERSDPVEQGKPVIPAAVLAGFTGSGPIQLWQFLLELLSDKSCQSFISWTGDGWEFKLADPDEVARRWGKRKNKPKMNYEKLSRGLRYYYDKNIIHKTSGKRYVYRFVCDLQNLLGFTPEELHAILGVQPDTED
# Assay: as above
# Settings: protein: recombinant; tags: N-terminal GST; dsDNA, one strand shown
# Procedure, shortened: as §1
row,Sequence,binding signal
1,TTCCCT,"1.75 fold enrichment (6-mer frequency, TF over GST control)"
2,ACAACC,"1.26 fold enrichment (6-mer frequency, TF over GST control)"
3,CCCTCT,"1.36 fold enrichment (6-mer frequency, TF over GST control)"
4,GTTGCA,"1.17 fold enrichment (6-mer frequency, TF over GST control)"
5,CCGAAA,"1.22 fold enrichment (6-mer frequency, TF over GST control)"
6,ATGGCT,"1.32 fold enrichment (6-mer frequency, TF over GST control)"
7,GTGGCT,"1.14 fold enrichment (6-mer frequency, TF over GST control)"
8,GTTTTA,"1.1 fold enrichment (6-mer frequency, TF over GST control)"
9,TTGGCC,"1.01 fold enrichment (6-mer frequency, TF over GST control)"
10,GTAGCA,"1.02 fold enrichment (6-mer frequency, TF over GST control)"
11,CTGGTC,"1.21 fold enrichment (6-mer frequency, TF over GST control)"
12,TTTGGC,"1.18 fold enrichment (6-mer frequency, TF over GST control)"
13,CCTTGT,"1.26 fold enrichment (6-mer frequency, TF over GST control)"
14,TCTGGT,"1.16 fold enrichment (6-mer frequency, TF over GST control)"
15,CTTGTT,"1.15 fold enrichment (6-mer frequency, TF over GST control)"
16,GCTTAT,"1.36 fold enrichment (6-mer frequency, TF over GST control)"
17,CCGCCC,"1.29 fold enrichment (6-mer frequency, TF over GST control)"
18,CACGCC,"1.09 fold enrichment (6-mer frequency, TF over GST control)"
19,CCACGA,"1.08 fold enrichment (6-mer frequency, TF over GST control)"
20,TGGCAA,"1.14 fold enrichment (6-mer frequency, TF over GST control)"

row,Sequence,binding signal
1,TCCCCA,"1.38 fold enrichment (6-mer frequency, TF over GST control)"
2,TAGAAG,"1.12 fold enrichment (6-mer frequency, TF over GST control)"
3,CAATCA,"1.13 fold enrichment (6-mer frequency, TF over GST control)"
4,AATGAA,"1.15 fold enrichment (6-mer frequency, TF over GST control)"
5,TCACCC,"1.13 fold enrichment (6-mer frequency, TF over GST control)"
6,CGTTAT,"1.15 fold enrichment (6-mer frequency, TF over GST control)"
7,ACACAA,"1.25 fold enrichment (6-mer frequency, TF over GST control)"
8,CTCACC,"1.11 fold enrichment (6-mer frequency, TF over GST control)"
9,GTAATT,"1.28 fold enrichment (6-mer frequency, TF over GST control)"
10,CCAATG,"1.08 fold enrichment (6-mer frequency, TF over GST control)"
11,CCCCGC,"1.14 fold enrichment (6-mer frequency, TF over GST control)"
12,ACGACA,"1.12 fold enrichment (6-mer frequency, TF over GST control)"
13,CGCTGC,"1.28 fold enrichment (6-mer frequency, TF over GST control)"
14,CGTTCC,"1.48 fold enrichment (6-mer frequency, TF over GST control)"
15,ATTCCA,"1.15 fold enrichment (6-mer frequency, TF over GST control)"
16,TTGTAC,"1.34 fold enrichment (6-mer frequency, TF over GST control)"
17,CACATT,"1.2 fold enrichment (6-mer frequency, TF over GST control)"
18,GCTACA,"1.17 fold enrichment (6-mer frequency, TF over GST control)"
19,GGTTCC,"1.59 fold enrichment (6-mer frequency, TF over GST control)"
20,CAGGAT,"1.19 fold enrichment (6-mer frequency, TF over GST control)"
